Only some compounds are listed: those with a hit (about 12% of all), similar ones and a draw of the others.
CHOP inhibitor: inhibitors of CHOP promoter induction, primary screen, cell-based, unfolded protein response, luciferase reporter; CHO-K1 CHOP-promoter luciferase, tunicamycin-induced, 15-18 h; inhibition, % at 10 µM; 3.8% of 220,000 active; AID 2732, 2010;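 active means compounds that reduced the stress-induced luciferase reporter signal by more than about 70% of percent inhibition, limit read from the data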
Arbovirus inh: antivirals against arbovirus infection, primary screen, cell-based, full library, 10K replicate subset; inhibition, % at 10 µM; 0.37% of 200,000 active; arbovirus infection cell-based antiviral screen; in the data active means inhibition above about 30%
Lmaj promast: Leishmania major promastigote growth inhibition, primary screen. Leishmania major promastigotes, resazurin fluorescence viability. inhibition, % at 10 µM. 9% of 200,000 active. AID 1063, 2008; in the data active means inhibition above about 50%;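 further: promastigotes grown with compound for 44 hours at 28 °C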
WT yeast gro inh: growth inhibition of WT strain, primary screen, mitochondrial fusion inhibitor project, WT and mutant strains, chemical genetic. AID 1362, 2008. inhibition, % at 10 µM. mitochondrial fusion phenotypic screen. 2.1% of 190,000 active; in the data active means inhibition above about 58%; tested in S. cerevisiae
A number is an active result; . = inactive; / = not tested or not shown.

SMILES	CHOP inhibitor	Arbovirus inh	Lmaj promast	WT yeast gro inh
O=C(NCc1ccc2c(c1)CCO2)Nc1cccc(C(F)(F)F)c1	.	/	/	/
COc1cccc(CN=CC2=C(O)CC(C)(C)CC2=O)c1OC	.	.	.	.
CCOC(=O)C1(CC/C(C)=N\NC(N)=O)CC(C)(C)OC1=O (centres undefined)	.	.	.	.
Cc1ccc(-c2cc(C(F)(F)F)c(C#N)c(=O)[nH]2)cc1	.	54	.	.
COCC(=O)Nc1nc(-c2ccc([N+](=O)[O-])cc2)cs1	.	.	.	.
O=C(CSc1nc2[nH]ncc2c(=O)n1-c1ccccc1)NCCc1ccccc1	.	.	.	.
Cn1c(-c2ccc(F)cc2)cnc1NCc1cccc(F)c1	.	.	78	.
C/C(=N\Nc1cccc2cccnc12)c1ccccn1	.	.	51.3	.
O=C(COC(=O)c1ccc(F)c(S(=O)(=O)N2CCCCC2)c1)NCc1ccc(F)cc1	.	.	.	.
N=c1c2c(ncn1Cc1ccco1)Oc1ccc3ccccc3c1C2c1ccccc1 (centres undefined)	.	.	96	66
Cc1ccc(C(C)C)c(OCC(=O)Nn2c(=O)[nH]c3ccccc3c2=O)c1	.	.	59.0	.
CN1CCN(C2=Nc3cc(F)ccc3Cc3ccccc32)CC1	.	.	/	.
Cc1ccc(NS(=O)(=O)c2cc(NC(=O)C(C)Oc3ccccc3)ccc2C)c(C)c1 (centres undefined)	.	.	98	.
C(=C\c1ccccc1)/C=N/Nc1nc(N2CCOCC2)nc(N2CCOCC2)n1	.	.	.	.
CCOC(=O)Cn1nc(-c2ccccc2)c2cnc3ccc(C)cc3c21	73	.	.	.
Cc1c(Cl)cccc1NC(=O)c1cc(-c2ccccc2O)n[nH]1	.	30	.	68
COc1ccc(C(=O)COc2ccc(F)cc2)c(O)c1C	.	.	.	.
O=C(O)CCC(=O)Nc1nnc(C(F)(F)F)s1	.	.	.	.
COc1cc(/C=C/C(=O)Nc2cc(C(F)(F)F)ccc2Cl)cc(OC)c1OC	.	.	67	.
O=C(CCc1ccccc1)N1CCN(c2ccccn2)CC1	.	.	51.9	.
Cc1ccc(S(=O)(=O)N(C)c2ccc(OCC(=O)Nc3nc4ccccc4s3)cc2)cc1	.	.	98.2	.
CON/C=C(\C=Nc1ccccc1)c1ncc(C(F)(F)F)cc1Cl	89	.	.	.
COC(=O)C(C)SC1=N/C(=C/c2ccc(-n3cncn3)cc2)C(=O)N1 (centres undefined)	.	/	/	/
CCN(CC)c1cnn(C/C(=N\OC)c2ccc(Cl)cc2)c(=O)c1Br	.	.	.	.
CN(C)CCNc1ncnc2c1sc1nc(-c3ccccc3)c3c(c12)CCCC3	.	/	/	/
SMILES	CHOP inhibitor	Arbovirus inh	Lmaj promast	WT yeast gro inh
Cc1ccc(-c2nnc(SCC(=O)N/N=C/c3ccc(C)s3)n2-c2ccccc2)cc1	.	.	.	.
C=CCNC(=O)C1(c2ccccc2)CC1(Cl)Cl (centres undefined)	.	.	.	.
C=CCNC(=O)/C(C#N)=C/c1c(C)nn(-c2ccc(Cl)cc2)c1Cl	.	.	89	.
Cc1cccc(CSCCNC(=O)c2ccc(CN3CCOCC3)cc2)c1	.	.	86	.
Cc1ccccc1OCCCC(=O)Nc1ccccc1C(F)(F)F	.	.	.	.
CN(C)CCCNc1ccc(-c2cc(Nc3cccc(Cl)c3)ncn2)cn1	.	/	/	/
COc1ccc(NC(=O)c2cc3n(n2)C(C(F)(F)F)CC(c2ccc4c(c2)OCO4)N3)cc1OC (centres undefined)	.	.	.	67.8
O=C(OCC(=O)c1c[nH]c2ccccc12)c1ccc([N+](=O)[O-])s1	.	.	100	.
CC1(C)CC(N(Cc2ccc(F)cc2)C(=O)c2ccc(F)cc2)CCO1 (centres undefined)	.	/	/	/
Cc1nccc(-c2cc(-c3ccc(Cl)cc3Cl)no2)n1	.	/	/	/
O=C(NCc1cccc(C(F)(F)F)c1)C1CC(c2ccccc2[N+](=O)[O-])=NO1 (centres undefined)	.	.	.	.
CCCCCC#CCC#CCC#CCC#CCCCC(=O)O	.	.	84	.
Cn1c(CS(=O)Cc2c(Cl)cccc2Cl)nnc1SCc1ccc(Cl)cc1 (centres undefined)	.	.	.	.
Cc1ccc(CN2CCSc3ccc(C(=O)NC4CCN(Cc5ccccc5)CC4)cc32)cc1	.	.	90	.
C/C(=C\C(=O)c1cccnc1)Nc1ccc(O)cc1	.	.	99	.
COc1ccc(COc2cc(-c3cccc(OC)c3)nc3ccc(NC(=O)c4ccc(C)cc4)cc23)cc1	.	.	.	.
CCOC(=O)C(Oc1ccc2c(-c3ccc(OC)cc3)cc(=O)oc2c1C)c1ccccc1 (centres undefined)	.	.	100	/
O=C(NNC(=O)c1cnccn1)c1ccc(Cl)cc1	.	/	/	/
O=C(NC1(C(F)(F)F)C(=O)Nc2c1c(=O)[nH]c(=O)n2-c1ccccc1)c1ccncc1 (centres undefined)	/	/	.	/
O=c1c(-c2ccc(O)cc2)coc2cc(O)cc(O)c12	.	/	/	/
O=C1CC(=C2c3ccccc3-c3ccccc32)C(=O)N1CCCCN1CCN(c2ccccc2)CC1	.	.	99	.
COc1ccc2c(Cl)c(C(=O)N/N=C/c3c(C)[nH]c4ccccc34)sc2c1	.	.	100	.
C=C(C)CSc1nc2c(c(=O)[nH]c(=O)n2C)n1CCC(C)C	.	.	.	.
CCOc1ccc(C(=O)/C=C/c2cc(OC)c(OC)c(OC)c2)cc1	.	.	.	.
Cc1ccc(CSc2nnc(NC(=O)C3COc4ccccc4O3)s2)cc1 (centres undefined)	.	56	.	.
SMILES	CHOP inhibitor	Arbovirus inh	Lmaj promast	WT yeast gro inh
CCOC(=O)C1=C(c2ccccc2)Nc2ncnn2C1c1ccc(OC)c(OC)c1OC (centres undefined)	.	.	86	.
Cc1ccc(C(=O)C(C)Oc2cccc(NC(=O)c3ccco3)c2)cc1 (centres undefined)	.	.	97.1	.
OC(CNc1ccccc1)COc1ccc(OCC(O)CNc2ccccc2)cc1 (centres undefined)	.	.	66	.
CC/C(O)=C1\C(=O)CC(c2ccccc2)CC1=NCCC(=O)O (centres undefined)	.	.	.	.
O=C(Nc1ccncc1)c1cn(-c2ccccc2)nc1-c1cccs1	.	.	95	.
N#Cc1cc2c(nc1SC1CC(=O)N(c3ccccc3)C1=O)CCC2 (centres undefined)	84	.	.	.
O=S(=O)(c1cccs1)N1CCN(C/C=C/c2ccccc2)CC1	.	.	.	.
c1cc(C2CCN(Cc3nc(-c4ccc5c(c4)OCO5)no3)CC2)ccn1	.	.	94.6	.
CN(C)CCCNc1ncnc2scc(-c3ccccc3)c12	.	.	.	.
O=C(CC(C(=O)N1CCc2ccccc21)n1ccnc1)NCc1cccnc1 (centres undefined)	.	.	.	.
O=C(CSc1nnc(-c2cccnc2)n1Cc1ccco1)c1ccccc1	.	.	.	.
NNC(=O)c1ccccc1OCc1ccccc1	.	/	/	/
Cc1cccc(NC(=O)c2ccc(C3SCC(=O)N3CCc3ccccc3)cc2)c1 (centres undefined)	.	.	96	.

Assay outcomes: PubChem BioAssay, several laboratories
